# Laboratory results as given in PubChem BioAssay AID360 (National Center for Advancing Translational Sciences (NCATS), 2006).
# Screen size: about 48,000 compounds; about 550 (1.1%) were called active. Another 4% or so got no clear call; they are omitted. Cut-off read from the data, not from the text of the source: active = potency below about 15 µM; inconclusive = mostly about 16 µM to 33 µM; inactive = weaker than that. The list comes from a sample in which actives are over-represented; it also holds similar structures and randomly drawn compounds.
# Biological target: Lysosomal acid glucosylceramidase (Homo sapiens) (UniProt P04062)
# Sequence (P04062 whole entry, looked up): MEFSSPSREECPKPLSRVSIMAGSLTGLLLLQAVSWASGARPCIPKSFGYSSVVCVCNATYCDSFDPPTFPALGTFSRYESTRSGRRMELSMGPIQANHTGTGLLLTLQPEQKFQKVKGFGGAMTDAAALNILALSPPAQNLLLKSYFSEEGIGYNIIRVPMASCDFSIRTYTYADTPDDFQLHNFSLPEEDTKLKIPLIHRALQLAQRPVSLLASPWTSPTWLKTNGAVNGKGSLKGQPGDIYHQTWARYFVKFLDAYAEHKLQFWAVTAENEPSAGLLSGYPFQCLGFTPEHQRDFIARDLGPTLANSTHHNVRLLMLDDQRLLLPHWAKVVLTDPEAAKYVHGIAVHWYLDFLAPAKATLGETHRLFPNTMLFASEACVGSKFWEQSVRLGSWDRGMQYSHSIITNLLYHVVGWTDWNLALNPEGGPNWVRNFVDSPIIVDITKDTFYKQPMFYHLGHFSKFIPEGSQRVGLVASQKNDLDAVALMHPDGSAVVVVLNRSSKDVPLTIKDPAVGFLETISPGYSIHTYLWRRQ
# Experiment: Glucocerebrosidase;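 note: the screen sought inhibitors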
# Conditions: purified enzyme, resorufin glucoside fluorescence (screen aimed at inhibitors), 20 min
# Source text: NCGC Assay Overview: Beta-glucocerebrosidase catalyzes the hydrolysis of beta-glucocerebroside to glucose and ceramide. The inherited deficiency of beta-glucocerebrosidase results in Gaucher disease, which is characterized by a wide variety of symptoms including hepatosplenomegaly, anemia, thrombocytopenia, bony lesions and bone marrow infiltration with characteristic storage cells, known as Gaucher cells. There are also forms of the disorder affecting the central nervous system. Patients with the same genotypes can manifest with diverse clinical presentations and it is believed that improper folding and trafficking of beta-glucocerbrosidase may contribute to the phenotypes observed. Low molecular weight molecules, acting as chaperones, may potentially restore trafficking of misfolded beta-glucocerebrosidase from the endoplasmic reticulum to the lysosomes, thereby enhancing functional lysosomal beta-glucocerebrosidase activity. Using normal beta-glucocerebrosidase, an assay was developed to screen for small molecule inhibitors that could potentially act as molecular chaperones on the mutant forms [developed with NIH investigator Dr. Ellen Sidransky's laboratory]. Two pro-fluorescent substrates were chosen for two screens against a small molecule library. One beta-glucocerebrosidase assay used Resorufin beta-D-Glucopyranoside (Marker Gene Technology Inc.), generating a red fluorescent product. The second assay used Fluorescein di-beta-D-Glucopyranoside, generating a blue fluorescent product. […] The IC50 values of Conduritol B Epoxide, a known glucocerebrosidase inhibitor, were determined to be 87.5 uM and 117 uM, respectively. The use of two difference pro-fluorescent substrates in the screens helped to eliminate false positives. All compounds were screened in a titration series resulting in AC50s (e.g., IC50s or EC50s).
# NCGC Assay Protocol Summary: Both enzyme and substrate were diluted in buffer composed of 50mM citric acid/KH2PO4, 10mM sodium taurocholate and 0.01% tween-20 at pH 5.9. The final concentration of the enzyme was 0.2 nM in both assays. The compound library was titrated in 7 to 15 concentrations for the primary screens with a final concentration ranging from 0.6 nM to 50 uM. This particular assay protocol is for the "red" substrate, and it was performed in 1536-well plate format as follows: Red fluorescence substrate assay: 2 uL enzyme 23 nL compound 1 uL substrate (final concentration of 30 uM) Incubate at room temperature (RT) for 20 minutes Read the plate in Viewlux plate reader (Ex=548(7) and Em=600(10)).
# Potency is the fitted concentration of half-maximal effect.
row,Structure (SMILES),Potency
1,O=C(c1cc(-c2ccncc2)nc2ccccc12)N1CCC2(CC1)OCCO2,> 76.9 µM (inactive)
2,CC(C)c1ccc(O)c(CN2CCN(c3ccccc3)CC2)c1,10.2 µM (active)
3,Fc1ccc(N2CCN(Cc3ccc4c(c3)OCO4)CC2)cc1,> 76.9 µM (inactive)
4,CC(=O)c1c(O)n(C2CCCCCC2)c(=O)[nH]c1=O,> 76.9 µM (inactive)
5,CC(=NCC1CCCO1)c1c(O)n(-c2ccccc2)c(=O)[nH]c1=O (stereo not given),> 76.9 µM (inactive)
